Pf Dd2 growth: qHTS Primary assay for Inhibitors of Plasmodium falciparum Dd2 growth in vitro; AID 1347417, 2020; Potency, µM (highest dose often 28.9 µM), for the others: top-dose activity, negative = inhibition, most hits filed as inhibitors; 4.3% of 120,000 active; P. falciparum Dd2 growth, SYBR Green, 72 h; active = well fitted inhibition curve with a large enough effect;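 also: plate controls were DMSO vehicle for no effect and reference drug for full effect; nearly all actives have a fitted effect of over 65% in size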
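Infected erythrocytes (Dd2, 0.3% parasitemia, 2.5% hematocrit final) are added to compound in RPMI-1640/Albumax II medium, grown 72 h at 37C in low oxygen, then lysed with saponin/Triton-X containing SYBR Green and read by fluorescence.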
Active calls of the source: *; ! = not confirmed by another sample; [ ] = remark or other dose. Many of the other results were omitted from the sample, so hits are more common in it than they were. Potency is read from the fitted curve at half-maximal effect.

For O=C1c2ccccc2-c2onc3c(NCCO)cc(NC4CCCCC4)c1c23 the results were Pf Dd2 growth 8.9µM*.
Screening COc1cccc(CN2Cc3nc(-c4cnn(Cc5ccccc5)c4)ccc3OCC2=O)c1 returned Pf Dd2 growth inactive.
Screening CCOc1ccccc1C(=O)N1CCN(c2cc(-c3cccs3)[nH]n2)CC1 returned Pf Dd2 growth inactive.
CC(C)C1=NOC2(CCN([S+](=O)([O-])c3cccc(C(F)(F)F)c3)C2)C1 (stereo not given) was read as Pf Dd2 growth -6%.
`Cc1ccsc1C(=O)NCC1Cn2cccc2CN1C` (stereo not given) gave Pf Dd2 growth -9%.
Screening CC(=O)NCc1cn[nH]c1-c1ccc(Cl)cc1 returned Pf Dd2 growth -6%.
COc1ccc(-c2cc(C(F)(F)F)nc(SCC(=O)N3CCCCC3C)n2)cc1OC (stereo not given) was read as Pf Dd2 growth 92%.
For CC(C)c1nncn1C1CCN(S(=O)(=O)c2ccc(C(F)(F)F)cc2)CC1 the results were Pf Dd2 growth -22%.
Screening COCc1cc(C[C@@H]2CC[C@H](O)[C@@H](CNCc3ccccc3)O2)no1 returned Pf Dd2 growth inactive.
Screening COc1ccc(-n2nc(C3CCCN(C(=O)Cc4cccc(Cl)c4)C3)[nH]c2=O)cc1 (stereo not given) returned Pf Dd2 growth -23%.
Screening CN(Cc1cccc(CCN)c1)Cc1cnn(-c2ccc(F)cc2)c1 returned Pf Dd2 growth 10µM*.
`CCc1ccc(OCC(=O)NCC(c2ccc(OC)cc2)N2CCOCC2)cc1` (stereo not given) gave Pf Dd2 growth 3.2µM*.
Screening COc1ccc(CN2C(=O)[C@@H]3C[C@@H](CN3C(=O)c3cnccn3)Oc3ccccc32)cc1 returned Pf Dd2 growth -26%[44.1 µM].
Screening O=C(c1ccc2c(c1)OCO2)N1CCc2nn(Cc3ccccc3)c(=O)n2CC1 returned Pf Dd2 growth -7%.
Screening Nc1c(C(=O)Nc2ccc(OC(F)(F)F)cc2)sc2nc(-c3ccncc3)ccc12 returned Pf Dd2 growth inactive.
`COc1ccc(-c2nc(CN3C(=O)CN=C(c4ccccc4Cl)c4cc(Cl)ccc43)c(C)o2)cc1OC` gave Pf Dd2 growth 13µM*.
Screening COCCN1CCOC[C@H]2CCN(C(=O)c3ccoc3)C[C@H]21 returned Pf Dd2 growth 17%.
Screening CC(=O)C1=C(c2ccc(Cl)c(Cl)c2)N(C(C)=O)n2cnnc2S1 returned Pf Dd2 growth 1.1µM*.
Screening CN1CCN(c2nc3c(c(=O)[nH]2)CCN(Cc2cccnc2)CC3)CC1 returned Pf Dd2 growth 38%[5.79 µM].
Screening COc1ccc(CN2CCc3nc(N(C)C)[nH]c(=O)c3CC2)c(OC)c1OC returned Pf Dd2 growth inactive[5.79 µM].
Screening CCCCN1C(=O)[C@@H]2C[C@@H](O)CN2C2(CN(CC3CC3)C2)C1=O returned Pf Dd2 growth -18%[44.1 µM].
Screening COC(=O)c1cccc(C(=O)NC2CCCN(CCCc3ccccc3)C2)c1 (stereo not given) returned Pf Dd2 growth 8.9µM*.
`CCOc1ccccc1NC(=O)c1cc(S(=O)(=O)NC2CCCC2)ccc1F` gave Pf Dd2 growth inactive.
COc1cc(NC(=O)CSc2nc(-c3ccc(C(C)C)cc3)no2)cc(OC)c1 was read as Pf Dd2 growth 0.71µM*.
`O=C1COc2ccc(Nc3cccc(F)c3)nc2CN1CCOc1ccccc1` gave Pf Dd2 growth -2%[44.1 µM].
Screening CCN(CC)c1cc(CCC(=O)O)ccn1 returned Pf Dd2 growth 53%.
`Cc1ccc(NC(=O)NCC2CCOCC2)c(C)c1` gave Pf Dd2 growth 14%.
`CO[C@H]1C[C@@H](O)C12CCN(C(=O)CCc1ccc(-c3cccs3)o1)CC2` gave Pf Dd2 growth -4%.
Screening COc1ccccc1C(=O)Nc1c(C(=O)Nc2cc(Cl)ccc2C)sc2nc(C)cc(C)c12 returned Pf Dd2 growth 2%.
O=C1COCC2(CN1Cc1cccc(OC(F)(F)F)c1)CN(c1ccccn1)C2 was read as Pf Dd2 growth inactive.
Screening O=C(NC1CCCCC1)c1ccc(Cn2c(SCc3ccccc3F)nc3cccnc32)cc1 returned Pf Dd2 growth inactive.
For COc1ccc(-c2ccc3ncc(Nc4ccccc4C)n3n2)cn1 the results were Pf Dd2 growth 5.6µM*.
CCN(CC)Cc1cnc2c(C(=O)NCCc3cnccn3)cnn2c1 was read as Pf Dd2 growth -6%.
For O=C(O)C[C@@H]1CCN(C(=O)Nc2ccccc2)C[C@@H]1CCN1CCCCC1 the results were Pf Dd2 growth 5%[44.1 µM].
`Cc1cc(C)c(CNC(=O)c2cc(-c3cccc4[nH]ccc34)cc3ncn(C)c23)c(=O)[nH]1` gave Pf Dd2 growth inactive.
CC(=O)NCC(=O)N1CCC(N2C(=O)C(OCC3CC3)C23CCOCC3)CC1 (stereo not given) was read as Pf Dd2 growth -13%.
`CCOc1ccc(C2c3c(oc4cc(C)c(C)cc4c3=O)C(=O)N2c2ccccn2)cc1` (stereo not given) gave Pf Dd2 growth -8%.
CN(C)c1ncc2c(n1)C(C)(C(=O)NCCOc1ccccc1)CCC2 (stereo not given) was read as Pf Dd2 growth -1%[44.1 µM].
For Cn1c(=O)n([C@H]2CCCN(C(=O)C3CC3)C2)c2ncccc21 the results were Pf Dd2 growth -5%.
Cc1ccc(-c2ncc(C(=O)NCCC3=CCCCC3)c(-c3ccncc3)n2)cc1 was read as Pf Dd2 growth -24%.
For COC[C@@H]1CNC[C@H]1c1nc(C2CC2)no1 the results were Pf Dd2 growth -5%.
For Cc1ccc(C)c(S(=O)(=O)c2nnn3c2nc(N2CCN(C)CC2)c2sccc23)c1 the results were Pf Dd2 growth 8.9µM*.
For CCN(CC)C(=O)c1csc(N2CCN(c3cccc(Cl)c3)CC2)n1 the results were Pf Dd2 growth inactive.
Screening C=CCN(C)C(=O)C[C@@H]1c2nc(NC(=O)c3ccco3)sc2C[C@@H]2[C@](C)(CO)[C@H](O)CC[C@]21C returned Pf Dd2 growth inactive.
For Cc1cc(C)c(NC(=O)CN2C(=O)c3cccnc3Sc3ccccc32)c(C)c1 the results were Pf Dd2 growth -27%.
CCc1ccc(NC(=O)N(Cc2ccc(C)cc2)Cc2cccn2-c2nnc(N3CCCC3=O)s2)cc1 was read as Pf Dd2 growth 13µM*.
Screening Cc1noc(C)c1S(=O)(=O)N1CCC2(C1)N=C(c1ccccn1)C(=O)N2 (stereo not given) returned Pf Dd2 growth 13%.
`CC(C)c1nc2c(c(-c3ccc(Cl)cc3)n1)CN([S+](=O)([O-])c1cccs1)CC2` gave Pf Dd2 growth inactive.
`COCC(=O)N1CCC2(C1)C(=O)N(CCc1ccccc1)c1ccccc12` (stereo not given) gave Pf Dd2 growth -25%.
For Cc1ccc(-c2c(C(=O)N3CCN(c4cccc(C)c4)C(C)C3)oc(=O)c3ccccc23)cc1 (stereo not given) the results were Pf Dd2 growth 4.5µM*.
For COc1ccc(C2Cn3nnc(-c4noc(CCc5cccc(OC)c5)n4)c3CO2)cc1 (stereo not given) the results were Pf Dd2 growth -18%.
C=CCNC(=O)C(NC(=O)c1cccc(OC)c1)C1CCN(C(=O)C2CCCC2)CC1 (stereo not given) was read as Pf Dd2 growth inactive.
`O=C(Nc1ccc(C(F)(F)F)cc1)c1cc(S(=O)(=O)NC2CCCCCC2)ccc1F` gave Pf Dd2 growth 5.6µM*.
Cc1noc(C)c1-c1cc(-c2ccncc2)cn2cncc12 was read as Pf Dd2 growth -27%[44.1 µM].
